In paper PMC12864922, “TDP-43 directly inhibits mRNA accumulation in neurites through modulation of mRNA stability”:
Over roughly 9,900 sequences, “r (bound/input frequency ratio)” has its median near 0.7; the highest 2% begin near 6.5. Shown is part of a subset that was picked to be rich in the highest values.

B1: ENSMUSG00000043670.205|Diras1 (ssRNA)
RNA: GGGAGUUCUACAGUCCGACGAUCGCUUCGAUAUCCGCAUGCUACACCCAGAUGAGGGUGACUUAGAAUUCUGUGUUUAUGUGCCUGUGUGUGUGGAUGGGUGUGUGUCUGUCUUGGGAUGGGGUGUUCUUGCACCACUUUGUGUUCUUAGUGAGACCACAGUGUAAGUGGCCGUGUGUGUGUGUGGGGGGGGGCACCUAGACAUUGUGGUGUGUCUGUAUGGCUCUGUGUUUUCAGGGGUGGGUGACACAGGCCUGUCUGAUGAGCACCAGGUCUGUUCCAGGCUGUGGCAAGCUGGCUCCUGCUCUUGCGGUCGCACUAGUGUGGAAUUCUCGGGUGUCAAGG
B2: ENSMUSG00000043670.210|Diras1 (ssRNA)
RNA: GGGAGUUCUACAGUCCGACGAUCGCUUCGAUAUCCGCAUGCUAGUUUAUGUGCCUGUGUGUGUGGAUGGGUGUGUGUCUGUCUUGGGAUGGGGUGUUCUUGCACCACUUUGUGUUCUUAGUGAGACCACAGUGUAAGUGGCCGUGUGUGUGUGUGGGGGGGGGCACCUAGACAUUGUGGUGUGUCUGUAUGGCUCUGUGUUUUCAGGGGUGGGUGACACAGGCCUGUCUGAUGAGCACCAGGUCUGUUCCAGGCUGUGGCAAGCUGGCUCCUGGCUCAGAAGUGACAAAGCUGCAGUACAGAGCUCUUGCGGUCGCACUAGUGUGGAAUUCUCGGGUGUCAAGG
B3: ENSMUSG00000043670.215|Diras1 (ssRNA)
RNA: GGGAGUUCUACAGUCCGACGAUCGCUUCGAUAUCCGCAUGCUAGUGUCUGUCUUGGGAUGGGGUGUUCUUGCACCACUUUGUGUUCUUAGUGAGACCACAGUGUAAGUGGCCGUGUGUGUGUGUGGGGGGGGGCACCUAGACAUUGUGGUGUGUCUGUAUGGCUCUGUGUUUUCAGGGGUGGGUGACACAGGCCUGUCUGAUGAGCACCAGGUCUGUUCCAGGCUGUGGCAAGCUGGCUCCUGGCUCAGAAGUGACAAAGCUGCAGUACAGAGGCCUCAGUGUGAGGUCAUCACCUCACAGUGCUCUUGCGGUCGCACUAGUGUGGAAUUCUCGGGUGUCAAGG
B4: ENSMUSG00000043670.212|Diras1 (ssRNA)
RNA: GGGAGUUCUACAGUCCGACGAUCGCUUCGAUAUCCGCAUGCUAGUGUGUGUGGAUGGGUGUGUGUCUGUCUUGGGAUGGGGUGUUCUUGCACCACUUUGUGUUCUUAGUGAGACCACAGUGUAAGUGGCCGUGUGUGUGUGUGGGGGGGGGCACCUAGACAUUGUGGUGUGUCUGUAUGGCUCUGUGUUUUCAGGGGUGGGUGACACAGGCCUGUCUGAUGAGCACCAGGUCUGUUCCAGGCUGUGGCAAGCUGGCUCCUGGCUCAGAAGUGACAAAGCUGCAGUACAGAGGCCUCAGUGUGACUCUUGCGGUCGCACUAGUGUGGAAUUCUCGGGUGUCAAGG
B5: ENSMUSG00000043670.208|Diras1 (ssRNA)
RNA: GGGAGUUCUACAGUCCGACGAUCGCUUCGAUAUCCGCAUGCUAUUAGAAUUCUGUGUUUAUGUGCCUGUGUGUGUGGAUGGGUGUGUGUCUGUCUUGGGAUGGGGUGUUCUUGCACCACUUUGUGUUCUUAGUGAGACCACAGUGUAAGUGGCCGUGUGUGUGUGUGGGGGGGGGCACCUAGACAUUGUGGUGUGUCUGUAUGGCUCUGUGUUUUCAGGGGUGGGUGACACAGGCCUGUCUGAUGAGCACCAGGUCUGUUCCAGGCUGUGGCAAGCUGGCUCCUGGCUCAGAAGUGACAAAGCCUCUUGCGGUCGCACUAGUGUGGAAUUCUCGGGUGUCAAGG
B6: ENSMUSG00000043670.203|Diras1 (ssRNA)
RNA: GGGAGUUCUACAGUCCGACGAUCGCUUCGAUAUCCGCAUGCUAGGGCCUGUGUCCCACCCAGAUGAGGGUGACUUAGAAUUCUGUGUUUAUGUGCCUGUGUGUGUGGAUGGGUGUGUGUCUGUCUUGGGAUGGGGUGUUCUUGCACCACUUUGUGUUCUUAGUGAGACCACAGUGUAAGUGGCCGUGUGUGUGUGUGGGGGGGGGCACCUAGACAUUGUGGUGUGUCUGUAUGGCUCUGUGUUUUCAGGGGUGGGUGACACAGGCCUGUCUGAUGAGCACCAGGUCUGUUCCAGGCUGUGGCACUCUUGCGGUCGCACUAGUGUGGAAUUCUCGGGUGUCAAGG
B7: ENSMUSG00000043670.203|Diras1|6:10;40:44;54:63;69:76;109:113;142:154;178:183;186:190;195:199 (ssRNA)
RNA: GGGAGUUCUACAGUCCGACGAUCGCUUCGAUAUCCGCAUGCUAGGGCCACACACCCACCCAGAUGAGGGUGACUUAGAAUUCACACAUUAUGUGCCACACACACACGAUGGCACACACACUGUCUUGGGAUGGGGUGUUCUUGCACCACUUACACAUCUUAGUGAGACCACAGUGUAAGUGGCCCACACACACACACGGGGGGGGCACCUAGACAUUGUGCACACACUCAUACGCUCACACAUUUCAGGGGUGGGUGACACAGGCCUGUCUGAUGAGCACCAGGUCUGUUCCAGGCUGUGGCACUCUUGCGGUCGCACUAGUGUGGAAUUCUCGGGUGUCAAGG
B8: ENSMUSG00000043670.207|Diras1 (ssRNA)
RNA: GGGAGUUCUACAGUCCGACGAUCGCUUCGAUAUCCGCAUGCUAGGUGACUUAGAAUUCUGUGUUUAUGUGCCUGUGUGUGUGGAUGGGUGUGUGUCUGUCUUGGGAUGGGGUGUUCUUGCACCACUUUGUGUUCUUAGUGAGACCACAGUGUAAGUGGCCGUGUGUGUGUGUGGGGGGGGGCACCUAGACAUUGUGGUGUGUCUGUAUGGCUCUGUGUUUUCAGGGGUGGGUGACACAGGCCUGUCUGAUGAGCACCAGGUCUGUUCCAGGCUGUGGCAAGCUGGCUCCUGGCUCAGAAGUGACUCUUGCGGUCGCACUAGUGUGGAAUUCUCGGGUGUCAAGG
B9: ENSMUSG00000043670.198|Diras1 (ssRNA)
RNA: GGGAGUUCUACAGUCCGACGAUCGCUUCGAUAUCCGCAUGCUAGAGACUGUCCAGGAGACUUGAGUGGCUCCUGGGCCUGUGUCCCACCCAGAUGAGGGUGACUUAGAAUUCUGUGUUUAUGUGCCUGUGUGUGUGGAUGGGUGUGUGUCUGUCUUGGGAUGGGGUGUUCUUGCACCACUUUGUGUUCUUAGUGAGACCACAGUGUAAGUGGCCGUGUGUGUGUGUGGGGGGGGGCACCUAGACAUUGUGGUGUGUCUGUAUGGCUCUGUGUUUUCAGGGGUGGGUGACACAGGCCUGUCUGACUCUUGCGGUCGCACUAGUGUGGAAUUCUCGGGUGUCAAGG
B10: ENSMUSG00000043670.209|Diras1 (ssRNA)
RNA: GGGAGUUCUACAGUCCGACGAUCGCUUCGAUAUCCGCAUGCUAUUCUGUGUUUAUGUGCCUGUGUGUGUGGAUGGGUGUGUGUCUGUCUUGGGAUGGGGUGUUCUUGCACCACUUUGUGUUCUUAGUGAGACCACAGUGUAAGUGGCCGUGUGUGUGUGUGGGGGGGGGCACCUAGACAUUGUGGUGUGUCUGUAUGGCUCUGUGUUUUCAGGGGUGGGUGACACAGGCCUGUCUGAUGAGCACCAGGUCUGUUCCAGGCUGUGGCAAGCUGGCUCCUGGCUCAGAAGUGACAAAGCUGCAGUCUCUUGCGGUCGCACUAGUGUGGAAUUCUCGGGUGUCAAGG

Molecular target: TDP-43 (Homo sapiens, UniProt Q13148 1-414)
Sequence (Q13148 whole entry): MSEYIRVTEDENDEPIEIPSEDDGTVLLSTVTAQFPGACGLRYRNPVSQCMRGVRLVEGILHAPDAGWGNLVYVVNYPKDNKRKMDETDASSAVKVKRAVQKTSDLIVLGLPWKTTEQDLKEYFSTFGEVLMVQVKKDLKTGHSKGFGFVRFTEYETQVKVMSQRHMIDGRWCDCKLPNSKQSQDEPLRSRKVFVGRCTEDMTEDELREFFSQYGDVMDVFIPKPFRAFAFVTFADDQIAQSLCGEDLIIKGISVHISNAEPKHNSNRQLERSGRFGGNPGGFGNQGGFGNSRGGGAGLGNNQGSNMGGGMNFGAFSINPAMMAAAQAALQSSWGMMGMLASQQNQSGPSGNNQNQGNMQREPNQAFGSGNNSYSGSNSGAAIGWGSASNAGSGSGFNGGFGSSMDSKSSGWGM
Experiment: RNA Bind-n-Seq with designed 260-mer pool; 25 mM Tris-HCl, 150 mM KCl, 3 mM MgCl2, BSA (printed 500 mg/mL), 20 units/mL SUPERase IN; pH not stated; 500 nM RNA pool, 1 h, 4 C; TDP-43 5, 50, 500 nM; high values mean tight binding
Conditions: protein: recombinant; tags: SBP (GST cleaved off with PreScission; pGEX-GST-SBP)
In short: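 Duplicate measurements used two independent batches of recombinant SBP-tagged TDP-43, which was captured on streptavidin beads at 5, 50 or 500 nM. The beads were incubated with 500 nM of an in vitro-transcribed 260-nt 3′ UTR oligo pool for 1 h at 4 °C in 25 mM Tris-HCl, 150 mM KCl, 3 mM MgCl2, BSA and SUPERase IN. After washing, biotin elution, reverse transcription, PCR amplification and sequencing, binding was expressed as R: each oligo's normalized read abundance in the bound sample over its abundance in input.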

Binder	binding signal
B1	7.36 R (bound/input frequency ratio)
B2	5.7 R (bound/input frequency ratio)
B3	3.25 R (bound/input frequency ratio)
B4	6.14 R (bound/input frequency ratio)
B5	7.79 R (bound/input frequency ratio)
B6	7.32 R (bound/input frequency ratio)
B7	1.5 R (bound/input frequency ratio)
B8	8.86 R (bound/input frequency ratio)
B9	4.93 R (bound/input frequency ratio)
B10	5.23 R (bound/input frequency ratio)
